# Laboratory results published in PubChem BioAssay AID1274 (Emory University Molecular Libraries Screening Center, 2008).
# The whole screen tested about 220,000 compounds, of which about 1,100 (0.5%) were called active. This excerpt belongs to a sample that is enriched for actives. Unmarked numbers belong to inactive results.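 The calls were made as follows: active = inhibition above about 30% (limit read from the data); inactive = the rest.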
# Biological target: Neutrophil cytosol factor 1 (Homo sapiens) (UniProt P14598)
# Assay: blockers of p47phox binding to p22phox – biochemical, uHTS, NADPH oxidase regulatory subunit, primary screen (AID 1274);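 also: 0% = p47phox with labelled peptide and 100% = labelled peptide alone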
# Conditions: p47phox/p22phox peptide binding, fluorescence polarization, 2 h; at 24.7 µM; active compounds read high
# Chain of Neutrophil cytosol factor 1 (Homo sapiens) (P14598 whole entry, looked up): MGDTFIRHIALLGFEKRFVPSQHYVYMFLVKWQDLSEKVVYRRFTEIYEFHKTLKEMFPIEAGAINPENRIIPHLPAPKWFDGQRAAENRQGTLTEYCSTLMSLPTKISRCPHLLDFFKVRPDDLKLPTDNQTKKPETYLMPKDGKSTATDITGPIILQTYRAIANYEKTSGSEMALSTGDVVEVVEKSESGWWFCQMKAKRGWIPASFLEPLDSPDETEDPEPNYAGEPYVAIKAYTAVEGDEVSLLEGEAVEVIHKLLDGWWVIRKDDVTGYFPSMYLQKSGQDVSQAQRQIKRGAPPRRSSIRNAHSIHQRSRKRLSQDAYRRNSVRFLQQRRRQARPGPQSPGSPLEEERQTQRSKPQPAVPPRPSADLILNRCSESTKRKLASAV
row,Structure (SMILES),inhibition
1,Cc1ccc(S(=O)(=O)N(c2cccc(C)c2)C2CCS(=O)(=O)C2)cc1 (stereo not drawn),-5.65%
2,CCN(CC)CCCN=Cc1c(O)n(-c2ccc(C)cc2)c(=O)c2ccccc12,111% (active)
3,O=[N+]([O-])C(=c1ccc2c(c1)N1C3=C(CCCC3)CC3CCCCC31N=2)[N+](=O)[O-] (stereo not drawn),32.3% (active)
4,Cc1ccc2[nH]c3c(=O)n(Cc4ccccn4)cnc3c2c1,-18.3%
5,Cc1ccnc(-n2sc3ccccc3c2=O)n1,35% (active)
6,COc1ccc(N2CC(C)Cn3c2nc2c3c(=O)n(Cc3ccccc3F)c(=O)n2C)c(OC)c1 (stereo not drawn),58.5% (active)
7,O=C(c1cnn2ccccc12)N1CCc2ccccc21,-1.85%
8,Cn1c(SCC(=O)OC2CCCCC2)nnc1-c1ccc(S(=O)(=O)N2CCCC2)cc1,-1.77%
9,O=C(Nc1ccccc1)O/N=C1/CCCc2occc21,-10.7%
10,CC(C)(C)C(=O)OCc1nc(-c2ccc(O)c(O)c2)cs1,-9.67%
11,COc1cc(C2C(C(=O)Nc3ccc(F)cc3)=C(C)Nc3nc(CCCO)nn32)cc(OC)c1OC (stereo not drawn),8.1%
12,CCCSc1ncccc1C(=O)O,-1.29%
13,Cc1cc(=O)[nH]c(SCC(=O)N2c3ccccc3CC2C)n1 (stereo not drawn),42.8% (active)
14,CCn1c(SCC(=O)N/N=C/c2ccncc2)nc2ccccc21,3.59%
15,N#C/C(=C/c1ccc(-c2ccccc2[N+](=O)[O-])o1)C(=O)NCCN1CCCCC1,2.84%
16,COc1ccc(-c2csc3nc(-c4ccccc4F)oc(=O)c23)cc1OC,89.6% (active)
17,Cc1ccc(SCC(=O)NC(=O)NCc2ccco2)c(C)c1,-8.32%
18,O=C(CCN1C(=O)/C(=C/c2cccs2)SC1=S)NNC(=O)c1cccc(O)c1,-143%
19,COc1ccc(/C=N/n2nnnc2N)cc1OC,31.6% (active)
20,CN1CCN(S(=O)(=O)c2ccc(NC(=S)NC(=O)C3CC3)cc2)CC1,5.87%
21,CCN1CCN(C(c2cccnc2)c2cc(Cl)c3cccnc3c2O)CC1 (stereo not drawn),38.2% (active)
22,CCN(CC)CC(=O)c1c[nH]c2ccc(OC)cc12,68.2% (active)
23,O=C(NCc1ccco1)C1CCCN1S(=O)(=O)c1ccccc1C(F)(F)F (stereo not drawn),-2.26%
24,Cc1ccc(SCC(=O)c2cc(C)c(OC(=S)N(C)C)c(C)c2)cc1,-4.09%
25,O=[N+]([O-])c1ccccc1NCc1ccc(Cl)cc1,10.1%

row,Structure (SMILES),inhibition
1,C=CCOc1c(Br)cc(/C=N\n2nnnc2N)cc1OC,2.05%
2,CCOC(=O)C1CCN(c2ncnc3c2c(-c2ccccc2)cn3-c2ccc(C)cc2)CC1,-0.04%
3,Oc1oc(-c2ccccc2Br)nc1/C=N/c1ccccn1,-6.08%
4,O=C(O)COc1ccc(-c2nccc(-c3cccs3)n2)cc1,-0.51%
5,COCCn1c(SCC(=O)Nc2cc(OC)ccc2OC)nc2c(c1=O)SC(C)C2 (stereo not drawn),-1.72%
6,COc1ccc(OC)c(NC(=O)CCN2CCC(C)CC2)c1,43.5% (active)
7,COc1cccc2c1OCC(CN1CCN(C3CCCCC3)C(CCO)C1)=C2 (stereo not drawn),-0.19%
8,NC(N)=N/N=C/c1ccc(OCc2ccc(Cl)cc2Cl)cc1,103% (active)
9,O=C(Nc1ccc2c(c1)OCCO2)c1ccoc1,-11.2%
10,COC(=O)c1nc2n(n1)C(c1ccc([N+](=O)[O-])cc1)C(C(=O)Nc1ccc(Cl)cc1)=C(C)N2 (stereo not drawn),35.3% (active)
11,O=C(COC(=O)c1ccc(F)cc1F)Nc1ncccn1,-18.8%
12,CCOC(=O)Cn1nnnc1C,6.81%
13,N=C(N)SCc1cccc2ccccc12,-8.51%
14,O=C(Nc1ccc(Br)cn1)C1CCN(S(=O)(=O)c2cccs2)CC1,-5.24%
15,CCOC(=O)CC1C(=O)NCCN1c1nc2c(C)cccn2c(=O)c1/C=C1\SC(=S)N(C(C)CC)C1=O (stereo not drawn),-73.3%
16,CCOc1cc(/C=C(/C#N)c2ccc(Cl)cc2)cc(Cl)c1OCC(=O)O,-9.24%
17,CC1(C)CC(=O)C=C(N2CCCC2)C1,-17.5%
18,Nc1c(NCCc2ccccc2)c2ccccc2oc1=O,-7.7%
19,CC(=O)NCCn1c(SCC(=O)Nc2ccc(C)cc2)nc2ccccc2c1=O,1.49%
20,O=C(Nc1cccc(NC(=O)c2ccco2)c1)c1cnccn1,-22.1%
21,O=C(c1cccc(C(=O)N2CCc3ccccc32)n1)N1CCc2ccccc21,45.6% (active)
22,COc1cc(OC)cc(-c2nc3nc(C)c(CCC(=O)NCc4ccco4)c(C)n3n2)c1,-14.7%
23,O=P(O)(CN1CCCCCC1)C1Cc2ccccc2C1,-16.2%
24,CC1Cc2ccccc2N1C(=O)CSc1nnc(C2CC2)n1C (stereo not drawn),-12.6%
25,CCc1ccc[n+](-c2nc([O-])sc2C=O)c1,-6.22%

row,Structure (SMILES),inhibition
1,CCc1ccc(NC(=O)CN2C(=O)CSC2=O)cc1,1.09%
2,Cc1cccc(NC(=O)CSc2nnc(CCNC(=O)OC(C)(C)C)o2)c1C,-4.83%
3,Cc1cc(C)c2nc(SCCC#N)nc(C)c2c1,1.52%
4,O=C(COc1ccc([N+](=O)[O-])cc1Cl)Nn1cnnc1,-5.37%
5,COCCOC(=O)C1=C(C)Nc2nc(C)nn2C1c1ccccc1 (stereo not drawn),-2.35%
6,Cn1c(C(=O)O)ccc1S(=O)(=O)N(Cc1ccccc1)Cc1ccccc1,0.4%
7,COC(=O)c1sc(=S)n(-c2ccccc2)c1N,0.99%
8,COc1ccc(CN2CCOC2=O)cc1OC,-11.8%
9,CCN(CC)N=Nc1cccc(NC(C)=O)c1,2.47%
10,CCOC(=O)c1sc(=S)n(-c2cccc(OC)c2)c1N,-12.7%
11,Cc1ccc(-c2nn(-c3cccc(F)c3)cc2CNCCc2ccncc2)o1,-21.2%
12,CCC(=O)Nc1cccc(NC(=O)CSc2nnc(-c3ccc(NS(C)(=O)=O)cc3)n2C)c1,-16.1%
13,CN(C)C(CNC(=O)Cc1ccc([N+](=O)[O-])cc1)c1ccccc1 (stereo not drawn),-9.03%
14,CCOC(=O)N1CCN(CCC(=O)Nc2cc(OC)ccc2OC)CC1,3.79%
15,CSc1sc(C)cc1C1C(C#N)=C(N)N(c2cccnc2)C2=C1C(=O)CCC2 (stereo not drawn),40.6% (active)
16,CSCCNCc1cn(-c2ccc(F)cc2F)nc1-c1ccccc1C,30.6% (active)
17,CSC1=NC2(C)CCCCC2C12C=CC(=O)C=C2 (stereo not drawn),12.3%
18,COc1ccc(C(=O)O/N=C(\N)Cc2ccc(Cl)cc2Cl)cc1OC,-5.94%
19,CCC1(C)Cc2c(sc3nc(SC)[nH]c(=O)c23)CO1 (stereo not drawn),-0.95%
20,CC(C)CCN1NC2(CCC(C)CC2)NC1=S (stereo not drawn),-4.38%
21,COc1ccc(C2(CNC(=O)Cc3ccc(OC)c(OC)c3)CCCC2)cc1,10.1%
22,O=C(Cc1cccc2ccccc12)Nc1ccc2oc(-c3ccccc3)nc2c1,-10.3%
23,CC(=O)c1c(N)n(C)c(=O)n(C)c1=O,-3.86%
24,O=C1CC(c2ccccc2)=NN1c1ccc([N+](=O)[O-])cc1,-0.56%
25,Cc1ccc2c(CC(=O)NCc3cccs3)coc2c1,-14.7%

row,Structure (SMILES),inhibition
1,Oc1ccc2ccccc2c1C=Nc1ccccc1,-17.1%
2,COc1ccc(C)cc1NC(=O)c1ccc(-c2ccc(C(C)=O)cc2)o1,-8.08%
3,COc1ccc(NC(=S)SC)cc1OC,-0.91%
4,O=C(NCc1cc(C(F)(F)F)cc(C(F)(F)F)c1)C1CC(c2cccc(F)c2)=NO1 (stereo not drawn),-5.46%
5,CC(Oc1ccc(-c2ccccc2)c(F)c1)c1ccn(S(=O)(=O)c2cccc3ccccc23)n1 (stereo not drawn),30.5% (active)
6,C[C@@H]1CC[C@]2(O[C@@H](CCO)C[C@H](O)[C@H]2O)O1,5.45%
7,Cc1ncn2cc(-c3ccc(Cl)cc3Cl)[nH]c(=O)c12,0.92%
8,COc1cccc(-c2nc3cc(C)ccc3o2)c1,-18%
9,COc1ccc(F)cc1S(=O)(=O)N1CCCCC1,-2.33%
10,Cc1cc(N2C(=O)C(=O)/C(=C(/O)c3ccc(Cl)cc3)C2c2cccc(Br)c2)no1 (stereo not drawn),-12.5%
11,CCOC(=O)N1CCC(NC(=O)C(NS(=O)(=O)c2ccc3c(c2)CCN3C(=O)CC)C(C)C)CC1 (stereo not drawn),2.67%
12,Cc1nnc(NC(=O)CSc2nccn2-c2cccc(C)c2C)s1,-2.14%
13,COc1cc(OC)c(OC)cc1/C=N/Nc1ncnc2c1[nH]c1ccc(C)cc12,34.2% (active)
14,Cc1noc(C)c1-c1nc(CSc2ccc(Cl)cc2)no1,-18.6%
15,O=c1[nH]c2cccnc2n1-c1ccc([N+](=O)[O-])cc1,3.76%
16,Cc1ccnc(NS(=O)(=O)c2ccc(NC(=O)c3ccc(S(=O)(=O)N4CCOCC4)cc3)cc2)n1,-8.81%
17,N#C/C(=C/c1ccc(N2CCCCC2)o1)C(=O)NCCc1c[nH]c2ccccc12,41.9% (active)
18,CC(=O)Nc1cccc(Oc2cc(C#N)c(C#N)cc2N2CCOCC2)c1,-5.37%
19,CC(=O)Nc1nc(C)c(-c2csc(Nc3ccc(S(N)(=O)=O)cc3)n2)s1,-21.6%
20,COc1ccccc1C1/C(=C(/O)c2ccc(C)cc2)C(=O)C(=O)N1Cc1ccco1 (stereo not drawn),-0.55%
21,CC1=NN(C(=O)c2ccc(Br)cc2)C(O)(c2ccccc2)C1 (stereo not drawn),40.2% (active)
22,O=C1N/C(=C/c2cccs2)C(=O)N1Cc1ccc(F)cc1,-8.47%
23,COCCN1C(=O)N[C@@H](CCc2ccccc2)[C@H](C(C)=O)[C@H]1C,-14.3%
